In PubChem BioAssay (EPA / NIEHS) one finds outcome and AC50 data, which are given here for 14 compounds.

A word on the AC50: it is the concentration giving half of the maximal activity seen.

Assay [1] can be described thus: CCTE_Mundy_HCI_iCellGluta_NOG_NeuriteLength: CCTE's Neurite Outgrowth Assay in iCellGluta cells for Neurite Length, Mundy Lab (AID 2284318; active means hit-call score of the fitted dose curve at least 0.9, where 1 is the maximum). The gist of the method: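 Automated high-content imaging of betaIII-tubulin (Alexa Fluor-488) and Hoechst-stained cells gave neurite length, normalized to the DMSO baseline.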
Assay [2] addresses human CYP19A1, CYP19A1 (gene 1588) (UniProt P11511). Kind of assay: NVS_ADME_hCYP19A1: NovaScreen (NVS) CYP450-related Enzyme Activity (ADME) Assay for human CYP19A1 (AID 2283098; active means hit-call score of the fitted dose curve at least 0.9, where 1 is the maximum). The method, boiled down: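 Primary testing was in duplicate at a single 10 uM concentration, with actives followed up in concentration-response series. Fluorescence read-out of recombinant enzyme activity at 0.5 h, cell-free. Acetonitrile was the negative-control baseline.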

In another assay the target is AR (gene 367) (UniProt P10275). Kind of assay: ACEA_AR_agonist_80hr: ACEA Biosciences xCELLigence Real-Time Cell Analysis on Androgen Receptor Agonism for Proliferation (AID 2283783; active means hit-call score of the fitted dose curve at least 0.9, where 1 is the maximum;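 further: hits increase impedance growth signal above DMSO baseline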). The method, boiled down:
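Eight concentrations, 1:4 serial dilution from a 100 uM final top, in biological duplicate. Impedance-based real-time growth of 22Rv1 cells after overnight baseline, recorded hourly and read at 80 hours. Controls: testosterone, MG132, assay media.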

The target of assay [3] is Nucleoli Translocation, AR (gene 367) (UniProt P10275). Kind of assay: UPITT_HCI_U2OS_AR_TIF2_Nucleoli_Antagonist: University of Pittsburgh U2OS Androgen Receptor-Transcriptional Intermediary Factor 2 (AR-TIF2) Antagonism High Content Imaging Assay for Nucleoli Translocation (AID 2283997; active means hit-call score of the fitted dose curve at least 0.9, where 1 is the maximum). The gist of the method:
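Antagonism is read as loss of nucleolar AR-RFP signal relative to DHT, imaged in U2OS cells also carrying GFP-TIF2. Compounds screened at 20 uM final, 0.2% DMSO; primary actives retested in triplicate.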

Assay [4] is described as follows: TOX21_PR_BLA_Followup_Agonist_viability: Viability Assessment in the Tox21 HEK293 Progesterone Receptor (PR) Agonism Beta-lactamase Follow-Up Assay (AID 2283935; active means hit-call score of the fitted dose curve at least 0.9, where 1 is the maximum;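 further: signal loss means lower viability so actives are cytotoxic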). The gist of the method:
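Run multiplexed with the beta-lactamase FRET read, this endpoint measures ATP by CellTiter-Glo luminescence (30 min, room temperature). PR-UAS-bla HEK293T cells received compound 6 hr after plating and were then incubated 16 hr at 37C in 2% stripped serum.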

Assay [5] can be described thus: TOX21_PR_BLA_Followup_Antagonist_viability: Viability Assessment in the Tox21 HEK293 Progesterone Receptor (PR) Antagonism Beta-lactamase Follow-Up Assay (AID 2283936; active means hit-call score of the fitted dose curve at least 0.9, where 1 is the maximum;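 further: cells exposed to compound with R5020 agonist for 16 h; hits lower the luminescence signal meaning cytotoxicity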). The gist of the method:
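PR-UAS-bla HEK293T cells in medium with 2% charcoal-stripped FBS were treated with compounds plus R5020 for 16 hr at 37C. After the beta-lactamase read, CellTiter-Glo was added to the same wells and luminescence read after 30 min at room temperature.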

Assay [6] is described as follows: TOX21_PR_LUC_Followup_Antagonist_viability: Viability Assessment in the Tox21 HEK293 Progesterone Receptor (PR) Antagonism Luciferase Follow-Up Assay (AID 2283940; active means hit-call score of the fitted dose curve at least 0.9, where 1 is the maximum). The gist of the method: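 Viability counter-readout: cellular ATP measured by luciferase luminescence after 16 h compound exposure at 37C of HEK293-PR-A-luc cells, which had been cultured in charcoal-stripped serum and seeded 5 h beforehand.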

Assay [7] is described as follows: TOX21_PR_LUC_Followup_Agonist_viability: Viability Assessment in the Tox21 HEK293 Progesterone Receptor (PR) Agonism Luciferase Follow-Up Assay (AID 2283941; active means hit-call score of the fitted dose curve at least 0.9, where 1 is the maximum;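 further: loss of signal means cytotoxicity so actives lower viability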). The gist of the method:
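Cytotoxicity counter-readout in the PR-A luciferase reporter line HEK293, with 16 h compound exposure at 37C after cells were cultured in charcoal-stripped serum. Cellular ATP quantified by CellTiter-Glo luminescence.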

Assay [8] is described as follows: CEETOX_H295R_11DCORT_noMTC: CeeTox H295R High-throughput Steroidogenesis Assay for 11-Deoxycortisol (11DCORT), maximum tolerated concentration (MTC) filtered results only (AID 2283911). To be noted: actives raise or lower the signal. The method, boiled down:
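Values carry no filtering for maximum tolerated concentration: medium from forskolin-primed (10 uM, 48 h) H295R cells after 48 h chemical exposure (0.1% DMSO) was MTBE-extracted, and 11-deoxycortisol quantified by reverse-phase HPLC-MS/MS. Fitting was bidirectional against DMSO.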

A short description of assay [9]: CEETOX_H295R_OHPREG_noMTC: CeeTox H295R High-throughput Steroidogenesis Assay for OH-Pregnenolone (OHPREG), maximum tolerated concentration (MTC) filtered results only (AID 2283912). As to conditions: actives raise or lower the signal. The method, boiled down: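 Medium 17alpha-hydroxypregnenolone quantified by reverse-phase HPLC-MS/MS after 48 h chemical exposure of forskolin-prestimulated (10 uM, 48 h) H295R, 0.1% DMSO final. Fitting bidirectional relative to DMSO; no maximum-tolerated-concentration filtering applied.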

The nature of assay [10]: CEETOX_H295R_OHPROG_noMTC: CeeTox H295R High-throughput Steroidogenesis Assay for OH-Progesterone (OHPROG), maximum tolerated concentration (MTC) filtered results only (AID 2283914). As to conditions: actives raise or lower the signal. The gist of the method: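 After 48 h forskolin (10 uM) prestimulation, H295R adrenal cells received test chemical in 0.1% DMSO for 48 h. Medium 17alpha-hydroxyprogesterone was MTBE-extracted and measured by HPLC-MS/MS; gain or loss relative to DMSO, no MTT-based MTC filtering.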

Assay [11] is described as follows: CEETOX_H295R_CORTISOL_noMTC: CeeTox H295R High-throughput Steroidogenesis Assay for Cortisol, maximum tolerated concentration (MTC) filtered results only (AID 2283916). To be noted: actives raise or lower the signal. The gist of the method:
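Cortisol secretion measured by LC-MS/MS after 48 h chemical treatment (final 0.1% DMSO) of forskolin-primed (10 uM, 48 h) H295R cells; gain or loss fitted relative to DMSO, without maximum-tolerated-concentration filtering.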

The nature of assay [12]: CEETOX_H295R_CORTIC_noMTC: CeeTox H295R High-throughput Steroidogenesis Assay for Corticosterone (CORTIC), maximum tolerated concentration (MTC) filtered results only (AID 2283917). To be noted: actives raise or lower the signal. The method, boiled down: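 Human adrenal H295R cells were prestimulated 48 h with 10 uM forskolin, then exposed 48 h to chemical in 0.1% DMSO. Medium corticosterone was MTBE-extracted and quantified by HPLC-MS/MS; bidirectional fits versus DMSO, concentrations not MTC-filtered.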

Assay [13] can be described thus: CEETOX_H295R_DOC_noMTC: CeeTox H295R High-throughput Steroidogenesis Assay for DOC, maximum tolerated concentration (MTC) filtered results only (AID 2283918). To be noted: actives raise or lower the signal. The gist of the method:
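11-Deoxycorticosterone secreted by human adrenal H295R cells quantified by HPLC-MS/MS after 48 h chemical exposure (0.1% DMSO), following 48 h 10 uM forskolin prestimulation. Concentrations not filtered by MTT-derived MTC; bidirectional fitting.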

A short description of assay [14]: CEETOX_H295R_PROG_noMTC: CeeTox H295R High-throughput Steroidogenesis Assay for Progesterone (PROG), maximum tolerated concentration (MTC) filtered results only (AID 2283920). As to conditions: actives raise or lower the signal. The gist of the method: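 Progesterone secreted into medium was measured by HPLC-MS/MS after MTBE extraction, following 48 h chemical exposure (0.1% DMSO) of forskolin-prestimulated (10 uM, 48 h) H295R adrenal cells. Gain or loss fitted against DMSO; no MTC filtering.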

Assay [15] concerns the target Retinoic acid receptor alpha (Homo sapiens) (UniProt P10276). Kind of assay: NVS_NR_hRARa_Agonist: NovaScreen (NVS) Nuclear Receptor Binding Assay for human Retinoic Acid Alpha Receptor Agonism (RAR) (AID 2283361; active means hit-call score of the fitted dose curve at least 0.9, where 1 is the maximum). The gist of the method: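 Agonist-mode TR-FRET binding format using extracted protein, measured at 2 h post-dosing. Initial duplicate single-point screen at 25 uM preceded concentration series for actives; activity was normalized to DMSO baseline.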

The nature of assay [16]: CEETOX_H295R_11DCORT: CeeTox H295R High-throughput Steroidogenesis Assay for 11-Deoxycortisol (11DCORT) (AID 2283432). To be noted: actives raise or lower the signal. The method, boiled down:
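Human adrenal H295R cells were prestimulated with 10 uM forskolin for 48 h, then exposed to test chemical (0.1% DMSO final) for 48 h. Medium 11-deoxycortisol was quantified by MTBE extraction and HPLC-MS/MS; bidirectional fitting relative to DMSO.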

The nature of assay [17]: CEETOX_H295R_CORTIC: CeeTox H295R High-throughput Steroidogenesis Assay for Corticosterone (CORTIC) (AID 2283437). To be noted: actives raise or lower the signal. The method, boiled down:
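Medium corticosterone was quantified by tandem mass spectrometry following 48 hours of chemical exposure (0.1% DMSO) in human H295R cells previously stimulated 48 hours with 10 uM forskolin. Viability checked by MTT; chemicals diluted and retested when viability fell below 70%.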

The nature of assay [18]: CEETOX_H295R_CORTISOL: CeeTox H295R High-throughput Steroidogenesis Assay for Cortisol (AID 2283438).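 Further: cortisol secreted into medium quantified by LC-MS/MS.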 To be noted: actives raise or lower the signal. The gist of the method:
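Cortisol measured by HPLC-MS/MS after MTBE extraction of medium from H295R cells exposed 48 h to chemical (0.1% DMSO), following 48 h prestimulation with 10 uM forskolin. Viability assessed by MTT in the same wells.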

Assay [19] in a line: CEETOX_H295R_DOC: CeeTox H295R High-throughput Steroidogenesis Assay for DOC (AID 2283439). To be noted: actives raise or lower the signal. The gist of the method: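 11-Deoxycorticosterone quantified in medium by MTBE extraction and HPLC-MS/MS after 48 h chemical exposure (0.1% DMSO) of forskolin-primed (10 uM, 48 h) H295R cells. Same-well MTT viability; data fitted bidirectionally against DMSO.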

Results filed as inconclusive are left out. Calls of active or inactive are those of the source. How the source made its calls, unless noted: active means hit-call score of the fitted dose curve at least 0.9, where 1 is the maximum; inactive means score below 0.9.

AR (gene 367), sequence (P10275 whole entry, looked up): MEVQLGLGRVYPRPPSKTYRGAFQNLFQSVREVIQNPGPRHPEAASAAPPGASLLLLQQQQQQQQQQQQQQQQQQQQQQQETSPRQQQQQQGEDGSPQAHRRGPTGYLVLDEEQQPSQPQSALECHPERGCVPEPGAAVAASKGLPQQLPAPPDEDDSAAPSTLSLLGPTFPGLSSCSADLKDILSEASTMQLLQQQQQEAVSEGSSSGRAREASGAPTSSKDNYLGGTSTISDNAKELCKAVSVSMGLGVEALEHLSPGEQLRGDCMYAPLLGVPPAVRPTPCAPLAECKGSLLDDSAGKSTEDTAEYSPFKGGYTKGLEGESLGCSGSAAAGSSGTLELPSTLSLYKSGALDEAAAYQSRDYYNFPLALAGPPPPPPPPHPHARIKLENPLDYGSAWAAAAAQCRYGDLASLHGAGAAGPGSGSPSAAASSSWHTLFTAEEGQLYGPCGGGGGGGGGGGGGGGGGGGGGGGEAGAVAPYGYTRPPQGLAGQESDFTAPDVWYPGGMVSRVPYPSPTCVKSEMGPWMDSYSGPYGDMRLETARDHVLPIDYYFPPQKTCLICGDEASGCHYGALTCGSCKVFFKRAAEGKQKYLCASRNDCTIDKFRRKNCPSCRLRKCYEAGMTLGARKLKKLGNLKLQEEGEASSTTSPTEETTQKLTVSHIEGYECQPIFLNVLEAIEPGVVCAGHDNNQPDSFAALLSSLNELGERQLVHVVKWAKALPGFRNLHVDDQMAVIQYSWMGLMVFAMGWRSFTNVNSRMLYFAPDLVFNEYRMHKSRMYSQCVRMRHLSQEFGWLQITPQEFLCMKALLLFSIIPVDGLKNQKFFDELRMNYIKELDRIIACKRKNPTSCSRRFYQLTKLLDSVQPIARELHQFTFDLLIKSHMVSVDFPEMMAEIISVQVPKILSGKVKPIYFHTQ
Nucleoli Translocation, AR (gene 367), sequence (P10275 whole entry, looked up): as above
human CYP19A1, CYP19A1 (gene 1588), sequence (P11511 whole entry, looked up): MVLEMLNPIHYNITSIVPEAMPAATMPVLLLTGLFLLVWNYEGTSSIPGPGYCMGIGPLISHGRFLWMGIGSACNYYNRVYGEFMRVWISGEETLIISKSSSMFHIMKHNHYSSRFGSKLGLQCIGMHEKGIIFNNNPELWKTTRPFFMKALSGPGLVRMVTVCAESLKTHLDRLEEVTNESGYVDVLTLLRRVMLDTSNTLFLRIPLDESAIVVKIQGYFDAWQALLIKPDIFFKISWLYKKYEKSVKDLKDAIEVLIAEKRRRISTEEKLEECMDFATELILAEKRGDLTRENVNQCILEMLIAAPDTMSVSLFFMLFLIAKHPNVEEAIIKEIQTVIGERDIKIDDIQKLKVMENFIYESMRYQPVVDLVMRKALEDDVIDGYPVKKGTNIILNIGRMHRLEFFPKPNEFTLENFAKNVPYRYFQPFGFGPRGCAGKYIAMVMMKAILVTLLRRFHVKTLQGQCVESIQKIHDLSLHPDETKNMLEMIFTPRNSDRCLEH
Retinoic acid receptor alpha (Homo sapiens), sequence (P10276 whole entry, looked up): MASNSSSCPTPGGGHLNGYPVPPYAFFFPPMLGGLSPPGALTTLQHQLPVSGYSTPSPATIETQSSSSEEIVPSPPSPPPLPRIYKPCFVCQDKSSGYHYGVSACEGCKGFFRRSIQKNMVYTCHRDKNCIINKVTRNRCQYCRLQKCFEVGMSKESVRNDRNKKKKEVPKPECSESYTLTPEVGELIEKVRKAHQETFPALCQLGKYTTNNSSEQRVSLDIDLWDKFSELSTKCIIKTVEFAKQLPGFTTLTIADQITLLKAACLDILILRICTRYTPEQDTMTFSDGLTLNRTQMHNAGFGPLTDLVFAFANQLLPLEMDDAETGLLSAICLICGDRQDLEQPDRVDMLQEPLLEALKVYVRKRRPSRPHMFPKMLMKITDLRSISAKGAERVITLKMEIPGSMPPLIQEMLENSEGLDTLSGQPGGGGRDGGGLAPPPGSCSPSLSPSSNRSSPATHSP

`CN(C)CCC(c1ccc(Cl)cc1)c1ccccn1` (stereo not given): the call in [1] was inactive.
Take `O=C(OCc1ccccc1)c1ccccc1`: in assay [2], the outcome was inactive.
For `Cc1cc(C)c(S(=O)(=O)O)cc1N=Nc1cc(S(=O)(=O)O)c2ccccc2c1O`, the compound was called inactive (in the assay with AR (gene 367); in assay [3]).
As for `C[C@H]1C[C@H]2[C@@H]3CCC4=CC(=O)C=C[C@]4(C)[C@@]3(F)[C@@H](O)C[C@]2(C)[C@@]1(O)C(=O)CO`, the outcome in assay [4], in assay [5], in assay [6] and in assay [7] was inactive.
As for `O=C(O)c1ccccc1C(=O)O`, the outcome in [8], in [9], in assay [10], in assay [11], in [12] and in [13] was inactive. In [14], the call was inactive.
Turning to `c1cc[c]([Bi]([c]2ccccc2)[c]2ccccc2)cc1`, the outcome in [4], in assay [5], in assay [6] and in assay [7] was inactive.
In the case of `Cc1cc2nc3c(=O)[nH]c(=O)nc-3n(C[C@H](O)[C@H](O)[C@H](O)CO)c2cc1C`, in [15], the AC50 is 6.52 µM (active).
Take `Cc1cc(O)cc(C)c1Cl`: the compound was classed as inactive in assay [15], in assay [16], in assay [17], in assay [18] and in assay [19].
With `CO[Si](CCCNCCN)(OC)OC`, the compound was called inactive with AR (gene 367).
In the case of `CC1=NN(c2cc(Cl)c(S(=O)(=O)O)cc2Cl)C(=O)C1N=Nc1ccc(S(=O)(=O)O)cc1` (stereo not given), in assay [2], the call was inactive.
`Sc1nc2ccccc2s1`: the compound was classed as inactive in assay [8], in assay [9], in assay [10], in [11], in [12] and in [13]. The compound was called inactive in assay [14].
Take `O=C(c1ccccc1)c1ccccc1O`: the compound was called inactive in [3].
With `NC(N)=Nc1nc(CSCCC(N)=NS(N)(=O)=O)cs1`, the result in assay [1] was inactive.
As to `c1ccc(CNc2ncnc3nc[nH]c23)cc1`, the call in assay [16], in [17], in [18] and in assay [19] was inactive.
